# According to PubChem BioAssay (NCATS):
# Results filed as inconclusive are left out. Unmarked numbers belong to inactive results. The source made the active and inactive calls. Calls come from the whole dose curve; as a rule, active = well fitted inhibition curve with a large enough effect; inconclusive = small, poorly fitted or top-dose-only effect; inactive = flat fitted curve, though single readings scatter.
# Molecular target: Calcium and integrin-binding protein 1 (Homo sapiens) (UniProt Q99828)
# Sequence (Q99828 whole entry, looked up): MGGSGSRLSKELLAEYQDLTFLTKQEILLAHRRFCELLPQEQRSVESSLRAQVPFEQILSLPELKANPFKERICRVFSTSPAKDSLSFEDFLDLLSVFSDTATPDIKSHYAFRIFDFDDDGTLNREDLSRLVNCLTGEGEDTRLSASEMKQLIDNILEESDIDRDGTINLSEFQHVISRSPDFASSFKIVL
# Test: Primary qHTS for Identification of Calcium Integrin Binding Protein 1 (CIB1) Competitor (AID 1508620); note: top concentration of the series differs between compounds
# Conditions: CIB1-GST / FITC-alphaIIb peptide fluorescence polarization; series mostly up to 114 µM; activity change, negative = inhibition: at the top concentration
# Outline: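 Fluorescence polarization competition: GST-tagged CIB1 (1 uM final) preincubated with compound 15 min at room temperature, then FITC-labelled alphaIIb peptide (100 nM final) added. After 15 min at room temperature, polarization read at Ex 480/Em 540.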
# % is set by controls: 0 for no effect and ±100 for the full control effect.
SMILES,"activity change, negative = inhibition",Potency
CC(C)(C)OC(=O)N1CCN(c2ccc(NCc3cncc(-c4ccc(C#N)cc4)c3)cc2)CC1,-5.96%,–
COc1cc(F)cc(F)c1[S+](=O)([O-])N1CCN([S+](=O)([O-])c2ccc3c(c2)OCCO3)CC1,1.46%,–
Cc1cccc(CNc2ccnc(-c3ccc(F)cc3F)n2)c1,-1.52%,–
COc1cccc(CNc2ccc(S(=O)(=O)Nc3cccnc3)cc2)c1O,-4%,–
COc1cccc(CN2C(=O)c3ccccc3NC2c2ccc(OC)c(COc3c(C)cc(NC(C)=O)cc3C)c2)c1 (centres undefined),-2.26%,–
Cc1ccc(OCCn2c(CCNC(=O)c3cccc(C(F)(F)F)c3)nc3ccccc32)cc1,–,inactive
CCOc1ccc(CCNC(=O)CN(C)C)cc1OCC,0.894%,–
COc1nccc(-c2nc(Nc3ccc(F)c(F)c3)c3ccccc3n2)c1OC,3.27%,–
O=S(=O)(c1ccc2c(c1)OCCO2)N1CCN(S(=O)(=O)c2ccccn2)CC1,2.42%,–
c1ccc(CN(Cc2ccccc2)Cc2nnc(-c3cc4ccccc4[nH]3)s2)cc1,1.52%,–
O=C(Oc1cccnc1)c1cccs1,7.7%,–
O=C(CN1C(=O)N/C(=C\c2cccn2-c2cccc(C(=O)O)c2)C1=O)Nc1cccc(F)c1,-9%,–
O=S(=O)(c1ccc2c(c1)OCCO2)N1CCN(S(=O)(=O)c2cc(F)ccc2F)CC1,-0.213%,–
Oc1ccc(CNc2cc(C(F)(F)F)ccn2)c2cccnc12,-0.856%,–
Cc1ccc(NS(=O)(=O)c2cc3c(cc2N(C)CCN(C)C)NC(=O)CC3)cc1C,3.27%,–
S=C(Nc1cc(Cl)ccn1)N1CCN(c2ccc3ccccc3n2)CC1,-4.92%,–
COC(=O)Nc1sc2c(c1C(N)=O)CCCC2,-1.29%,–
O=C(Nc1ccc(F)c(F)c1)Nc1nnc(-c2ccncc2)s1,3.77%,–
O=C1Nc2ccccc2C12CC2c1cc(Cl)c(O)c(Cl)c1 (centres undefined),–,inactive
Nc1ccc2c(c1)C(=O)NS2(=O)=O,1.28%,–

SMILES,"activity change, negative = inhibition",Potency
COCc1nn2c(=O)cc(N3CCNCC3)nc2s1,-0.148%,–
Fc1ccccc1N1CCN(c2nc(-c3cccs3)nc3ccccc23)CC1,-1.98%,–
CC(=O)N1CCN(c2ccc(NS(=O)(=O)c3ccc4c(c3)CC(=O)N4)cc2)CC1,-18% [at 228 µM],–
CC(=O)Nc1sc2c(c1-c1ccc3nc[nH]c3c1)CCNC2,8.24%,–
Cc1ccc(-c2ccc(CNc3nc(-c4ccccc4C(C)C)nc4ccsc34)cc2)cn1,-0.0866%,–
O=C1CCCC2=C1C(c1[nH]ncc1Cl)N=C(Nc1cccnc1)N2 (centres undefined),-1.39%,–
O=C(OCC#CCSc1nnc(-c2ccc3ccccc3c2)o1)c1ccsc1,2.86%,–
Cc1ccc(OCCn2c(CCNC(=O)CCN3CCCCC3)nc3ccccc32)cc1,3.12%,–
N=c1c2c(ncn1CCN1CCOCC1)Oc1ccc3ccccc3c1C2c1ccccc1 (centres undefined),0.14%,–
O=C1NS(=O)(=O)C(c2ccccc2)C1c1ccccc1 (centres undefined),-3.72%,–
Cc1c(C(=O)OCC2CCCCO2)[nH]c2c1C(=O)CC(c1ccco1)C2 (centres undefined),-21.8%,–
Cc1cc2c(s1)c1cnn(Cc3c(F)ccc(C)c3Cl)c(=O)c1n2C,18.6%,–
O=C1CCCC2=C1C(c1[nH]ncc1Cl)NC(=NCc1cccnc1)N2 (centres undefined),1.94%,–
N#Cc1cccc(-c2ccc(NC(=O)c3cccs3)cn2)c1,1.34%,–
Cc1noc(C)c1-c1ccc2ncnc(NC(C)c3ccco3)c2c1 (centres undefined),-5.88%,–
Cc1scc2c1C(=O)NS2(=O)=O,3.13%,–
COc1ccc(-c2nnc3n2N=C(c2ccccc2OC)CS3)cc1OC,-5.83%,–
O=C(Nc1ccc(-n2cncn2)c(C(F)(F)F)c1)Nc1nnc(-c2ccncc2)s1,9.14%,–
CCOC(=O)c1ccc(-c2ccc3ncnc(NCc4csc(C)n4)c3c2)o1,-15.9%,–
